KDM5B inhibitor: Primary screen for KDM5B Histone Demethylases FDH-coupled qHTS | Lysine-specific demethylase 5B (Homo sapiens), Q9UGL1 | KDM5B demethylase, FDH-coupled NADH fluorescence (FDH is formaldehyde dehydrogenase) | Potency, µM (titrated, usually from 57.7 µM), hits mostly inhibitors | 2.6% of 220,000 active; active means well fitted inhibition curve with a large enough effect; further: nearly all actives have a fitted effect of over 70% in size
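Inhibition is measured as reduced NADH fluorescence generation from FDH coupling to formaldehyde release. Truncated KDM5BΔAP at 200 nM final acts on H3K4me3 peptide (12.5 µM in substrate mix) in pH 7.5 HEPES buffer with Tween-20, 30 min, room temperature.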
Of the large screens only hits and unclear results are named; the others gave an inactive call. This is one part of a sample in which hits are shown more often than they occur.

CCNC(=O)N1CC[C@@H](CC(=O)O)[C@@H](CC2=NCCc3ccc(C)cc32)C1	none
CCC1Oc2ccc(NC(=O)Cc3ccc(F)cc3)cc2CN(Cc2cccc(OC)c2)C1=O (centres undefined)	none
Cc1ccc2c(C(=O)NCc3cccc(Cl)c3)cc(NC(=O)C(C)C)cc2n1	KDM5B inhibitor 25.1µM
CCCOCCNC(=O)c1c(C)noc1-c1ccc2c(c1)OCO2	KDM5B inhibitor 28µM
CCc1ccc(-c2[nH]nc3nc(-c4ccc(OC)cc4)cc(C(=O)NCCCOC)c23)cc1	none
Cn1nccc1C(O)c1cc2n(n1)CCN(C/C=C/c1ccccc1)C2 (centres undefined)	KDM5B inhibitor 32µM
Cc1ccc2nc(-c3ccccc3)cc(C(=O)NCCCn3ccnc3)c2c1	none
CN(CC(=O)Nc1c(Cl)cccc1Cl)CC(=O)N1CCCCCC1	none
CCS(=O)(=O)Nc1ccc(C(=O)N2CCC3(CCCN(C)C3=O)C2)cc1 (centres undefined)	none
CCNC(=O)N1CCc2c(c(-c3nncn3-c3ccccc3)nn2C)C1	none
COc1ccc(NC(=O)COc2ccc(/C(C)=N/O)cc2)cc1	none
Cc1ccc(CNC(=O)C23CCC(=O)N2CCS3)cc1 (centres undefined)	none
Fc1ccc(C2=Nn3c(nnc3-c3ccccn3)SC2)cc1	none
CSc1ccc(C2CC(=O)Nc3c2cnn3-c2nc3ccccc3s2)cc1 (centres undefined)	none
CC(C)(C)c1ccc(-c2cc(C[C@H]3CNCC[C@H]3CC(=O)N3CCN(c4ccccn4)CC3)no2)cc1	none
CC1CCN(c2nc3c(c(=O)n(C)c(=O)n3C)n2CC(=O)C23CC4CC(CC(C4)C2)C3)CC1	none
Fc1ccc(-c2nc(COc3ccc(Oc4ccccn4)cc3)co2)cc1	none
CN1CCOc2c(C(=O)NCc3cccnc3)cc(-c3cccc4[nH]ccc34)cc21	KDM5B inhibitor 35µM
COc1ccc(-c2nc3cc(C)ccc3cc2CN2CCCC(CO)C2)cc1OC (centres undefined)	none
CCc1ccccc1NC(=O)c1cc2cccc(OC)c2oc1=O	none
Clc1ccc(Cc2nc(-c3ccc(Br)o3)no2)cc1	none
CN(C)c1ccc(CN2CCNc3cc(Nc4cccnc4)ncc3C2)cc1	none
CN(C)C[C@@H]1CN(S(C)(=O)=O)C[C@H]1NC(=O)c1ncccn1	none
COc1ccc(CN2CCNc3cc(Nc4cccnc4)ncc3C2)cc1O	none
O=C(Cc1cccs1)N1CCN(c2cc(C(F)(F)F)ncn2)CC1	none
COCCN1CCC2(C1)CN(C)c1ccc(C(=O)NCC3CC3)cc12 (centres undefined)	KDM5B inhibitor 35µM
CCc1ccc2oc(C(=O)NCc3ccc(C)cc3)cc(=O)c2c1	none
Cc1noc(-c2cccc(F)c2)c1C(=O)NCc1ccc2c(c1)OCO2	none
Nc1ccc(Cl)cc1/C(=N/Nc1ccccc1)c1ccccc1	none
CC(C)N1C(=O)CO[C@H]2CCN(Cc3cccs3)CC[C@@H]21	none
CCCNc1nc(-c2ccc(Br)cc2)cs1	none
C=CCNC(=O)NC(=O)CN(C)Cc1ccc(C(=O)NCC(F)(F)F)cc1	none
CN(Cc1ccsc1)C(=O)c1cccs1	none
CCN(CCC(F)(F)F)C(=O)Cc1c[nH]c2ccccc12	none
O=C(NC1CC1)c1ccc2nnc(-c3ccc(C(F)(F)F)cc3)n2c1	KDM5B inhibitor 56µM
Cc1ccc(-c2cn3c(n2)N(C(=O)c2sc(C)nc2C)CCC3)cc1	none
O=C(NCc1ccncc1)c1cc(-c2ccc(Cl)cc2)nc2ccccc12	none
Cc1cn2nc(C(=O)NCc3ccc(F)cc3F)cc2c(N(C)Cc2ccccc2)n1	none
CN(C)c1oc(-c2ccco2)nc1S(=O)(=O)c1ccc2c(c1)OCCO2	none
O=C(Nc1ccc(Cl)cc1)c1nc2c(o1)CCN(Cc1nccs1)CC2	none
COCCNC(=O)c1ccc(OC2CCN(Cc3cccc4c3OCO4)CC2)c(Cl)c1	none
c1cncc(COc2cc3c(cn2)NCCN(CC2CCCCC2)C3)c1	KDM5B inhibitor 25µM
CNC(C)c1ccc(OC(F)(F)F)cc1 (centres undefined)	none
COc1ccc(NC(C)=O)cc1NC(=O)COC(=O)c1ccc(C)s1	none
CCc1noc(-c2cn(C3CCN(C(=O)c4ccco4)CC3)nn2)n1	none
COCCNC(=S)NNC(=O)c1cc(C)nc2ccccc12	none
O=C(Oc1ccc2c(=O)c(-c3ccccc3)coc2c1)c1ccco1	none
CN(C)c1ccc(-c2noc([C@@H]3CCCN3C3CCOCC3)n2)cn1	none
CCCOC(=O)C(C)Oc1ccc2c(=O)c(Oc3ccc(CC)cc3)coc2c1 (centres undefined)	none
O=C(CCn1cncn1)N1CCC(c2cc(-c3ccccc3Cl)n[nH]2)CC1	none
NCCc1cccc(CN2CCCC(COc3ccccc3F)C2)c1 (centres undefined)	none
Cc1cc(NC(=O)c2ccc([N+](=O)[O-])o2)cc(-c2nc3ccccc3o2)c1O	none
COc1ccc(CN2CC(COc3ccccc3)C3(C2)CN(c2ccccc2)C3)cc1O (centres undefined)	KDM5B inhibitor 31.6µM
O=C(CN1CC2CC(C1)[C@H]1CCCC(=O)N1C2)NCCN1CCCCC1 (some centres undefined)	none

Screening results (PubChem BioAssay)
